Inconclusive results are not listed. The source made the active and inactive calls. Unless noted, calls come from the whole dose curve; as a rule, active = well fitted cell-killing curve with a large enough effect; inconclusive = small, poorly fitted or top-dose-only effect, or effect the other way; inactive = no such curve, though single readings can be large or run the other way.
Columns and labels:
[1] = Quantitative High-Throughput drug screen in 47 multiple myeloma cell lines against the NCATS MIPE library collection: KMS28PE_JCRB cell viability assay (AID 1918983); note: nearly all actives have a fitted effect of over 35% in size
Method in brief: (§1)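 Plated at 500 cells per well, myeloma lines received MIPE 4.0 compounds by pin tool. Following 48 h culture at 37 °C, CellTiter-Glo luminescence gave viability relative to DMSO and media-only controls.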

[2] = Quantitative High-Throughput drug screen in 47 multiple myeloma cell lines against the NCATS MIPE library collection: L363_DSMZ cell viability assay (AID 1918984); note: nearly all actives have a fitted effect of over 40% in size
Method in brief: as §1

[3] = Quantitative High-Throughput drug screen in 47 multiple myeloma cell lines against the NCATS MIPE library collection: KMS34_JCRB cell viability assay (AID 1918985); note: nearly all actives have a fitted effect of over 40% in size
Method in brief: as §1

[4] = Quantitative High-Throughput drug screen in 47 multiple myeloma cell lines against the NCATS MIPE library collection: OCIMY7_PLB cell viability assay (AID 1918987); note: nearly all actives have a fitted effect of over 65% in size
Method in brief: as §1

[5] = Quantitative High-Throughput drug screen in 47 multiple myeloma cell lines against the NCATS MIPE library collection: OCIMY5_PLB cell viability assay (AID 1918988); note: nearly all actives have a fitted effect of over 65% in size
Method in brief: as §1

[6] = Quantitative High-Throughput drug screen in 47 multiple myeloma cell lines against the NCATS MIPE library collection: OPM1_PLB cell viability assay (AID 1918989); note: nearly all actives have a fitted effect of over 40% in size
Method in brief: as §1

[7] = Quantitative High-Throughput drug screen in 47 multiple myeloma cell lines against the NCATS MIPE library collection: SKMM1_PLB cell viability assay (AID 1919863); conditions: SKMM1 myeloma viability, CellTiter-Glo ATP, 48 h; viability: stronger effect = lower value; note: nearly all actives have a fitted effect of over 35% in size
Method in brief: as §1

[8] = Quantitative High-Throughput drug screen in 47 multiple myeloma cell lines against the NCATS MIPE library collection: U266_ATCC cell viability assay (AID 1919864); note: nearly all actives have a fitted effect of over 35% in size
Method in brief: as §1

[9] = Quantitative High-Throughput drug screen in 47 multiple myeloma cell lines against the NCATS MIPE library collection: XG6_PLB cell viability assay (AID 1919865); note: nearly all actives have a fitted effect of over 40% in size
Method in brief: as §1

[10] = Quantitative High-Throughput drug screen in 47 multiple myeloma cell lines against the NCATS MIPE library collection: XG1_PLB cell viability assay (AID 1919866); note: nearly all actives have a fitted effect of over 35% in size
Method in brief: as §1

[11] = Quantitative High-Throughput drug screen in 47 multiple myeloma cell lines against the NCATS MIPE library collection: VP6_DJ cell viability assay (AID 1919867); note: nearly all actives have a fitted effect of over 40% in size
Method in brief: as §1

[12] = Quantitative High-Throughput drug screen in 47 multiple myeloma cell lines against the NCATS MIPE library collection: UTMC2_PLB cell viability assay (AID 1919868); conditions: CellTiter-Glo ATP luminescence, 48 h; viability (% of DMSO control): at 45.8 µM (top of the series) unless noted; note: nearly all actives have a fitted effect of over 55% in size
Method in brief: as §1

[13] = Quantitative High-Throughput drug screen in 47 multiple myeloma cell lines against the NCATS MIPE library collection: PE2_PLB cell viability assay (AID 1919869); note: nearly all actives have a fitted effect of over 35% in size
Method in brief: as §1

[14] = Quantitative High-Throughput drug screen in 47 multiple myeloma cell lines against the NCATS MIPE library collection: PCM6_Riken cell viability assay (AID 1919870); note: nearly all actives have a fitted effect of over 30% in size
Method in brief: as §1

[15] = Quantitative High-Throughput drug screen in 47 multiple myeloma cell lines against the NCATS MIPE library collection: RPMI8226_ATCC cell viability assay (AID 1919871); note: nearly all actives have a fitted effect of over 30% in size
Method in brief: as §1

[16] = Quantitative High-Throughput drug screen in 47 multiple myeloma cell lines against the NCATS MIPE library collection: KMS11_JCRBsus cell viability assay (AID 1919873); note: nearly all actives have a fitted effect of over 50% in size
Method in brief: as §1

[17] = qHTS drug screen for cell cycle checkpoint inhibitors in PARPi-resistant BRCA-mutant ovarian cancer cell lines. (AID 1963452; calls by dose curve); conditions: PEO1/OlaR viability, CellTiter-Glo luminescence, 96 h; for Z-AUC: stronger effect = lower value
Method in brief: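 PEO1, PEO4 and PEO1/OlaR ovarian cancer cells, 600 per well, exposed 96 h at 37C to a dilution series. Viability read by CellTiter-Glo luminescence, normalized to DMSO and empty wells; activity summarized as Z-AUC.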

[18] = Quantitative High-Throughput drug screen in 47 multiple myeloma cell lines against the NCATS MIPE library collection: OPM2_DSMZ cell viability assay (AID 1919872); note: nearly all actives have a fitted effect of over 30% in size
Method in brief: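 Relative luminescence from CellTiter-Glo served as the viability signal, referenced to DMSO-treated (100%) and cell-free medium (0%) controls. Treatment lasted 48 hours at 37C with 500 cells per well.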

[19] = qHTS for identification of novel therapeutic agents for treatment of microphthalmiaassociated transcription factor (MiT) renal cell carcinoma (RCC) (AID 1963991; calls by dose curve); conditions: CellTiter-Glo, 48 h; for Potency: active = Z-AUC below -0.8 in all three lines; for z-score: stronger effect = lower value
Method in brief: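 Three TFE3-fusion RCC cell lines (UOK109, UOK124, UOK145), 500 cells/well, were exposed to the 1912-compound MIPE 4.0 library for 48 hours at 37 C. Viability was read by CellTiter-Glo luminescence, normalised to DMSO (100%) and empty wells (0%), with 11-concentration curve fits.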

[20] = Quantitative High-Throughput drug screen in 47 multiple myeloma cell lines against the NCATS MIPE library collection: KMS28BM_JCRB cell viability assay (AID 1919874); note: nearly all actives have a fitted effect of over 35% in size
Method in brief: as §1

[21] = measured here: PEO1 parental Z-AUC
[22] = TFE3-RCC UOK109 viability, measured here: UOK109 Z-AUC
[23] = TFE3-RCC viability, measured here: UOK124 Z-AUC
[24] = TFE3-RCC viability, measured here: UOK145 Z-AUC
Potency is the fitted concentration of half-maximal effect.

O=C(CCCCCCNC(=O)c1cnc(N(c2ccccc2)c2ccccc2)nc1)NO
active: Potency [1] 7.43 µM | Potency [2] 4.69 µM | Potency [3] 5.9 µM | Potency [4] 13.2 µM | Potency [5] 4.69 µM | Potency [6] 6.62 µM | Potency [7] 9.35 µM | Potency [8] 9.35 µM | Potency [9] 14.8 µM | Potency [10] 9.35 µM | Potency [11] 2.35 µM | Potency [12] 7.43 µM | Potency [13] 9.35 µM | Potency [14] 9.35 µM | Potency [15] 14.8 µM | Potency [16] 7.43 µM
0.434: Z-AUC ([17]; measured here: PEO4 Z-AUC)
0.473: Z-AUC [17, 21]
inactive: Z-AUC [17] 0.809

CC(NCc1ccc2c(c1)nc(NC(=O)c1ccc(-c3cn[nH]c3)s1)n2CC(C)(C)O)C(C)(C)C (stereo unspecified)
-1.95: z-score [19, 22]
-1.22: z-score [19, 24]
active: Potency [1] 0.469 µM | Potency [2] 0.105 µM | Potency [3] 0.372 µM | Potency [4] 0.148 µM | Potency [5] 0.235 µM | Potency [6] 0.264 µM | Potency [7] 0.743 µM | Potency [8] 0.332 µM | Potency [9] 0.235 µM | Potency [10] 0.372 µM | Potency [11] 0.187 µM | Potency [12] 0.105 µM | Potency [13] 0.296 µM | Potency [14] 0.105 µM | Potency [18] 1.05 µM | Potency [16] 0.209 µM | Potency ([19]; TFE3-RCC UOK109 viability) 0.935 µM
-2.39: z-score [19, 23]

NC(=O)c1c(OCc2c(F)cc(Br)cc2F)nsc1NC(=O)NCCCCN1CCCC1
0.754: Z-AUC ([17]; measured here: PEO4 Z-AUC)
0.803: Z-AUC [17, 21]
inactive: Potency [2] | Z-AUC [17] 0.49
active: Potency [1] 18.7 µM | Potency [3] 20.9 µM | Potency [4] 8.33 µM | Potency [6] 13.2 µM | Potency [8] 29.6 µM | Potency [9] 7.43 µM | Potency [10] 8.33 µM | Potency [11] 10.5 µM | Potency [14] 10.5 µM | Potency [18] 20.9 µM | Potency [16] 20.9 µM

O=C(Nc1cn[nH]c1-c1nc2ccc(CN3CCOCC3)cc2[nH]1)NC1CC1
-1.15: Z-AUC [17, 21]
active: Potency [1] 7.43 µM | Potency [2] 2.64 µM | Potency [3] 0.418 µM | Potency [4] 0.332 µM | Potency [5] 4.18 µM | Potency [6] 1.66 µM | Potency [8] 2.35 µM | Potency [9] 0.743 µM | Potency [10] 0.148 µM | Potency [11] 2.96 µM | Potency [13] 0.935 µM | Potency [14] 2.64 µM | Potency [18] 4.69 µM | Potency [16] 1.32 µM | Potency [20] 1.05 µM | Potency [17] 0.871 µM
-1.9: Z-AUC ([17]; measured here: PEO4 Z-AUC)

C=CC(=O)Nc1cc2c(Nc3ccc(F)c(Cl)c3)ncnc2cc1C#CC(C)(C)N1CCN(C)CC1
-0.15: Z-AUC [17, 21]
-1.76: z-score [19, 23]
-0.45: Z-AUC ([17]; measured here: PEO4 Z-AUC)
active: Potency [1] 0.833 µM | Potency [2] 1.48 µM | Potency [3] 5.26 µM | Potency [4] 0.469 µM | Potency [6] 0.833 µM | Potency [8] 1.05 µM | Potency [9] 0.296 µM | Potency [10] 0.526 µM | Potency [11] 0.833 µM | Potency [12] 2.35 µM | Potency [14] 0.662 µM | Potency [15] 6.62 µM | Potency [18] 10.5 µM | Potency [16] 1.32 µM | Potency [20] 0.469 µM | Potency ([19]; TFE3-RCC UOK109 viability) 14.8 µM
inactive: Z-AUC [17] -0.203
-1.33: z-score [19, 24]
-2.39: z-score [19, 22]

COc1cc2c(NC3CCN(C(C)C)CC3)nc(C3CCCCC3)nc2cc1OCCCN1CCCC1
0.768: Z-AUC [17, 21]
active: Potency [1] 16.6 µM | Potency [2] 5.26 µM | Potency [3] 5.26 µM | Potency [4] 16.6 µM | Potency [6] 3.32 µM | Potency [7] 11.8 µM | Potency [8] 2.96 µM | Potency [9] 2.64 µM | Potency [11] 5.9 µM | Potency [12] 13.2 µM | Potency [13] 5.26 µM | Potency [14] 3.32 µM | Potency [18] 7.43 µM | Potency [16] 8.33 µM | Potency [20] 14.8 µM
inactive: Z-AUC [17] 0.841
0.938: Z-AUC ([17]; measured here: PEO4 Z-AUC)

O=C(O)c1ccc2cc(-c3ccc(O)c(C45CC6CC(CC(C6)C4)C5)c3)ccc2c1
active: Potency [1] 3.32 µM | Potency [2] 0.833 µM | Potency [3] 13.2 µM | Potency [4] 0.105 µM | Potency [5] 2.96 µM | Potency [7] 4.18 µM | Potency [9] 0.132 µM | Potency [10] 0.526 µM | Potency [11] 13.2 µM | Potency [12] 0.264 µM | Potency [13] 1.48 µM | Potency [14] 16.6 µM | Potency [15] 11.8 µM | Potency [18] 23.5 µM | Potency [16] 1.48 µM | Potency [20] 1.32 µM
-1.55: Z-AUC [17, 21]
inactive: Z-AUC [17] -0.815
-1.16: Z-AUC ([17]; measured here: PEO4 Z-AUC)

COc1ccc(C(=O)CC2(O)C(=O)Nc3c(Cl)ccc(Cl)c32)cc1 (stereo unspecified)
inactive: Z-AUC [17] -0.119
-0.085: Z-AUC ([17]; measured here: PEO4 Z-AUC)
active: Potency [1] 3.72 µM | Potency [2] 1.66 µM | Potency [3] 2.96 µM | Potency [4] 0.526 µM | Potency [5] 1.87 µM | Potency [6] 9.35 µM | Potency [9] 0.833 µM | Potency [10] 0.833 µM | Potency [11] 2.96 µM | Potency [12] 4.18 µM | Potency [13] 4.18 µM | Potency [15] 2.64 µM | Potency [16] 1.32 µM
-0.455: Z-AUC [17, 21]

C=C1C(=CC=C2CCCC3(C)[C@@H]([C@H](C)C=CC=CC(O)(CC)CC)CC[C@@H]23)C[C@@H](O)C[C@@H]1O (stereo partly specified)
active: Potency [1] 26.4 µM | Potency [2] 23.5 µM | Potency [3] 20.9 µM | Potency [4] 29.6 µM | Potency [6] 18.7 µM | Potency [8] 23.5 µM | Potency [9] 18.7 µM | Potency [10] 20.9 µM | Potency [11] 10.5 µM | Potency [13] 23.5 µM | Potency [14] 33.2 µM | Potency [15] 26.4 µM | Potency [16] 23.5 µM | Potency [20] 20.9 µM
